Experiments:
Assay in all cases: DAPPL (digital affinity profiling via proximity ligation, sequencing); 10 mM Tris-HCl pH 7.5, 50 mM NaCl, 1 mM DTT, 4% glycerol, room temperature, 30 min; GST-TFs on glutathione beads, 16-mer random dsDNA library, 0.1% formaldehyde crosslink after washing; high values mean tight binding
Details in all cases: protein: recombinant; tags: N-terminal GST; dsDNA, one strand shown
[1] = target: T1, ERG (Homo sapiens, UniProt P11308 1-479)
T1 sequence: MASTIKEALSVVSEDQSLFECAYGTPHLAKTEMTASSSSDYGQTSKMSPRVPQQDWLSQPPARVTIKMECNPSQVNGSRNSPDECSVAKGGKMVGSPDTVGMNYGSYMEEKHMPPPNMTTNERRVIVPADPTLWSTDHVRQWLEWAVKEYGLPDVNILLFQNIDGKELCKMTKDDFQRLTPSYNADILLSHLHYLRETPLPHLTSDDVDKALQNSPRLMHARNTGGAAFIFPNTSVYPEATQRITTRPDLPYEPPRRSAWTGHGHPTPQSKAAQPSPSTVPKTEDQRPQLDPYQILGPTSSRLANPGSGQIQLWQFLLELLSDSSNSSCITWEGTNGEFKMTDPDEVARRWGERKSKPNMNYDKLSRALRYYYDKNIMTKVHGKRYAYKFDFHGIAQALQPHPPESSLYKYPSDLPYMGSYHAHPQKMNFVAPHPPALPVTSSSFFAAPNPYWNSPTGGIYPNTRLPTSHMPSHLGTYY
Method in brief: (§1)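 Yeast served to express human transcription factors as GST fusions, which were then captured on glutathione beads and labelled with DNA barcodes. Pooled with a tag-only sample, they were incubated with 200 nmole of a 16-mer random double-stranded DNA library for 30 min at room temperature in Tris/NaCl/DTT/glycerol buffer, washed, crosslinked with 0.1% formaldehyde, ligated by proximity, amplified by PCR and sequenced. Dividing each hexamer's read frequency for a factor by its frequency for the tag-only sample gives the binding signal.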

[2] = target: ELF1 (Homo sapiens, UniProt P32519 1-619)
Method in brief: as §1

[3] = target: T2, SPIC (Homo sapiens, UniProt Q8N5J4 1-248)
T2 sequence: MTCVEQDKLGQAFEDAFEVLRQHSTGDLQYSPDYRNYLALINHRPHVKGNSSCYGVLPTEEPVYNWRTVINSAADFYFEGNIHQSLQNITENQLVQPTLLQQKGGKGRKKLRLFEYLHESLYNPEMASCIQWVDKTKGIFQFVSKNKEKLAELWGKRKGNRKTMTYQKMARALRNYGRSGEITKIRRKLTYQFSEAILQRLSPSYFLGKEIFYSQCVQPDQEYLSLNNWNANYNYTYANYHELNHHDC
Method in brief: as §1

[4] = target: ELF4 (Homo sapiens, UniProt Q99607 1-663)
Method in brief: as §1

[5] = target: T3, ETV2 (Homo sapiens, UniProt O00321 1-342)
T3 sequence: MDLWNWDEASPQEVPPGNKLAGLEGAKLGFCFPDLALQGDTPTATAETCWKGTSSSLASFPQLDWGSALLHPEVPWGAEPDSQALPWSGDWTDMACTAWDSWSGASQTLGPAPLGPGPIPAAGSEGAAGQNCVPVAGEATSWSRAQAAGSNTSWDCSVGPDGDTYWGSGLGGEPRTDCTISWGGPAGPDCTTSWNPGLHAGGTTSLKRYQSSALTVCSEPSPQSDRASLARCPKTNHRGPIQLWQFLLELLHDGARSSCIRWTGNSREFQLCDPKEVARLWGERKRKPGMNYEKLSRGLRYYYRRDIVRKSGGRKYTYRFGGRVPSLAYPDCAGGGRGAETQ
Method in brief: as §1

[6] = target: T4, ELF3 (Homo sapiens, UniProt P78545 1-371)
T4 sequence: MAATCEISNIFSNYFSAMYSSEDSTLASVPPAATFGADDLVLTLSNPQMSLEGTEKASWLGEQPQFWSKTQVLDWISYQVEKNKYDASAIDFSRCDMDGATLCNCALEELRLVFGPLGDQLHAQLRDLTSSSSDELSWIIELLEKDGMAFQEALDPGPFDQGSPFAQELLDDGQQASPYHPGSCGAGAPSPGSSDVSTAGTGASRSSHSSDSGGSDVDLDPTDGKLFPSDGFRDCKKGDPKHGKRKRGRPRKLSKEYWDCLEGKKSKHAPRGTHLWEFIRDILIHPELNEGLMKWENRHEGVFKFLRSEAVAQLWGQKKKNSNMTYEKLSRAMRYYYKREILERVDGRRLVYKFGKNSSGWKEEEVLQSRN
Method in brief: as §1

[7] = target: T5, ETV3L (Homo sapiens, UniProt Q6ZN32 1-361)
T5 sequence: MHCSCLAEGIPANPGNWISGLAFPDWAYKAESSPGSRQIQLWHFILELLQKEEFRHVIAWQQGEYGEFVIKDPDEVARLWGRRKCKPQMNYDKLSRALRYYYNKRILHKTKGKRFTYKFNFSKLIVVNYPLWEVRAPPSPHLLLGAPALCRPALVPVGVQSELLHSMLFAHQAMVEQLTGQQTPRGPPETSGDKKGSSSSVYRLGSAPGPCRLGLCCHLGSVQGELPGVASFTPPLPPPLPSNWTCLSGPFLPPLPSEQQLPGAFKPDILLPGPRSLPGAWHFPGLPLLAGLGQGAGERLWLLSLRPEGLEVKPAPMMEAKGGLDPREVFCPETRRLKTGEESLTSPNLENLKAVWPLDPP
Method in brief: as §1

[8] = target: T6, ETV7 (Homo sapiens, UniProt Q9Y603 1-341)
T6 sequence: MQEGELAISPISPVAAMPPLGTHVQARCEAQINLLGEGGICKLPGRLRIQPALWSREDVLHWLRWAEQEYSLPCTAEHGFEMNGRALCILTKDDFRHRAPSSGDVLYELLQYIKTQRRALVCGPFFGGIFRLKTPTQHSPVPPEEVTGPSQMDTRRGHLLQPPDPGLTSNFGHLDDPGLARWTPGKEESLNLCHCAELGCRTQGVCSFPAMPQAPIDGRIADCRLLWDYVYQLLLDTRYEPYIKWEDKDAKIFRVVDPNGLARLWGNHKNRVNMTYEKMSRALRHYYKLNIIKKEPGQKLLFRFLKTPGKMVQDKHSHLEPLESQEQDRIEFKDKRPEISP
Method in brief: as §1

[9] = target: ETV6 (Homo sapiens, UniProt P41212 1-452)
Method in brief: as §1

[10] = target: T7, ELK1 (Homo sapiens, UniProt P19419 1-428)
T7 sequence: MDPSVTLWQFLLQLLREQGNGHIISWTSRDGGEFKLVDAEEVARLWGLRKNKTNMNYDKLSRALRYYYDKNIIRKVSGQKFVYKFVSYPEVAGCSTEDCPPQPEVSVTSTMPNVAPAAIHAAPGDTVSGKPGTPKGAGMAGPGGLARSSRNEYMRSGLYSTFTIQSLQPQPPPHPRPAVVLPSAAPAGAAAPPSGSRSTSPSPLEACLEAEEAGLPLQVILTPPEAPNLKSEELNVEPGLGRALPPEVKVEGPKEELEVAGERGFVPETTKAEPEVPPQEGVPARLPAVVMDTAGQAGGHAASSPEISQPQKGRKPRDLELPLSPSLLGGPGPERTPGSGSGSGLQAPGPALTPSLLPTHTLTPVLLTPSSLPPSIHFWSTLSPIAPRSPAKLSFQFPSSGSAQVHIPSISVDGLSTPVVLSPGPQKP
Method in brief: as §1

[11] = target: T8, GABPA (Homo sapiens, UniProt Q06546 1-454)
T8 sequence: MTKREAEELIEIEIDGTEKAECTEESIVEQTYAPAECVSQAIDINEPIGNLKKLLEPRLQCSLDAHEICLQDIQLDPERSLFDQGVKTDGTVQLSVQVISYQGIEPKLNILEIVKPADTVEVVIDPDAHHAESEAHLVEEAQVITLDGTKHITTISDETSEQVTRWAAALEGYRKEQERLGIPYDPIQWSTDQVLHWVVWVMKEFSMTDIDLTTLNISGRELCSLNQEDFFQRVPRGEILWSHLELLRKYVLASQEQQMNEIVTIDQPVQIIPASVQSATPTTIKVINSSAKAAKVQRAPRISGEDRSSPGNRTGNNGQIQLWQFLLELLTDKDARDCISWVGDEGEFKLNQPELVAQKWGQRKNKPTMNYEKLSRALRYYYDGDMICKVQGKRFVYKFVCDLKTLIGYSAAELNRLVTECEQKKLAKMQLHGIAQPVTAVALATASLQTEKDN
Method in brief: as §1

[12] = target: T9, ELK3 (Homo sapiens, UniProt P41970 1-407)
T9 sequence: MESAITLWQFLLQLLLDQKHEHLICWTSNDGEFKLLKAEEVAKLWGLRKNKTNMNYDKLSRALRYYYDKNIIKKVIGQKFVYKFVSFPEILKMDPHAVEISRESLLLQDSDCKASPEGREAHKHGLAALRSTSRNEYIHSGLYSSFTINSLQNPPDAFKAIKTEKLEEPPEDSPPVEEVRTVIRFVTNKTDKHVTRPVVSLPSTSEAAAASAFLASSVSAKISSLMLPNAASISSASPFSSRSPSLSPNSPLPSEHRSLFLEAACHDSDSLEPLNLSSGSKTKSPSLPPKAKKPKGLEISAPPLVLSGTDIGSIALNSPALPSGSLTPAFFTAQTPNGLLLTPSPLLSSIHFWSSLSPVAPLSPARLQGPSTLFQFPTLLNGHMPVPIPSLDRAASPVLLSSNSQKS
Method in brief: as §1

[13] = target: T10, ELK4 (Homo sapiens, UniProt P28324-2 1-405)
T10 sequence: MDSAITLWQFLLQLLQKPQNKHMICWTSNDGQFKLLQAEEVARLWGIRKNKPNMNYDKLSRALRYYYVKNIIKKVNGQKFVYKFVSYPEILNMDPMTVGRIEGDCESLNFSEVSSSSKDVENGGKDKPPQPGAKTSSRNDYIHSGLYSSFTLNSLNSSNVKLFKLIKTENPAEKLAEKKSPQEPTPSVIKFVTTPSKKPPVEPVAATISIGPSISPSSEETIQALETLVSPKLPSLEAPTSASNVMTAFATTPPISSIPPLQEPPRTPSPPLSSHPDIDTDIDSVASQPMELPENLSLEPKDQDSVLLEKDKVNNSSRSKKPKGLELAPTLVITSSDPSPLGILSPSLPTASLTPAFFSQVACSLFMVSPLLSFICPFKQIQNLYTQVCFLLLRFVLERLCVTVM
Method in brief: as §1

[14] = target: ETV1 (Homo sapiens, UniProt P50549 1-477)
Method in brief: as §1

[15] = target: T11, ETV3 (Homo sapiens, UniProt P41162-2 1-143)
T11 sequence: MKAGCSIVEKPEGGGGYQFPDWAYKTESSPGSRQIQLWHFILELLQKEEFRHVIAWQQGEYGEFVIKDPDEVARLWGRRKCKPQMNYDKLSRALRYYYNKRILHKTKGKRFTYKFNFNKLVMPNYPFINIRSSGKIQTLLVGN
Method in brief: as §1

[16] = target: SPI1 (Homo sapiens, UniProt P17947 1-270)
Method in brief: as §1

[17] = target: SPIB (Homo sapiens, UniProt Q01892 1-262)
Method in brief: as §1

ETV6, sequence (P41212 whole entry): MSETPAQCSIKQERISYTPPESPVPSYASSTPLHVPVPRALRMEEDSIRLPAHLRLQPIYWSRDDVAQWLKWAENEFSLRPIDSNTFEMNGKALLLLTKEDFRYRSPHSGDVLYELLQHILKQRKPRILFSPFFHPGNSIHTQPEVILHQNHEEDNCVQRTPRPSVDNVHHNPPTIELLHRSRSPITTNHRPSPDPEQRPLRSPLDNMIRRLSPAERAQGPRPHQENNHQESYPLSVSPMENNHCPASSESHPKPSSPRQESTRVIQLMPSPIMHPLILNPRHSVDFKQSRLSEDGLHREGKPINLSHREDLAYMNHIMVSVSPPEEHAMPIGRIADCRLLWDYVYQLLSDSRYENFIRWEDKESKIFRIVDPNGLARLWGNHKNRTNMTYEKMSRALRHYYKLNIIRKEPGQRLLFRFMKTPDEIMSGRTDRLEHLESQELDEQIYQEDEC
ELF1, sequence (P32519 whole entry): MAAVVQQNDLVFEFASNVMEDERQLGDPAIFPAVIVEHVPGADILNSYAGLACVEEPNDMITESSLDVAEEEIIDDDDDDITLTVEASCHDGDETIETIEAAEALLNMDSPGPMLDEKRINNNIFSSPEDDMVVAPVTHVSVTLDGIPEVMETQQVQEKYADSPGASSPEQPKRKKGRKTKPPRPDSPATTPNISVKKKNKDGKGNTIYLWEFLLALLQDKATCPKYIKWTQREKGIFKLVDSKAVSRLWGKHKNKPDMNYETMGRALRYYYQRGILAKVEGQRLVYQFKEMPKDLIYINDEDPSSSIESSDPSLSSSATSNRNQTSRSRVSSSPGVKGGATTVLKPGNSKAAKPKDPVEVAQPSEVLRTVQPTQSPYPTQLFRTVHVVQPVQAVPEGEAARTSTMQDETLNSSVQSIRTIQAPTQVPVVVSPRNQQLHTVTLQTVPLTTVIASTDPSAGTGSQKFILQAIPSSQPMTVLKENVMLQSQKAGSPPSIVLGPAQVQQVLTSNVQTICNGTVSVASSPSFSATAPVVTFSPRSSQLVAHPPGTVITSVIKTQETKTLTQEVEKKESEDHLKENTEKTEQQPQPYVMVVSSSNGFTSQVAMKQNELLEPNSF
ELF4, sequence (Q99607 whole entry): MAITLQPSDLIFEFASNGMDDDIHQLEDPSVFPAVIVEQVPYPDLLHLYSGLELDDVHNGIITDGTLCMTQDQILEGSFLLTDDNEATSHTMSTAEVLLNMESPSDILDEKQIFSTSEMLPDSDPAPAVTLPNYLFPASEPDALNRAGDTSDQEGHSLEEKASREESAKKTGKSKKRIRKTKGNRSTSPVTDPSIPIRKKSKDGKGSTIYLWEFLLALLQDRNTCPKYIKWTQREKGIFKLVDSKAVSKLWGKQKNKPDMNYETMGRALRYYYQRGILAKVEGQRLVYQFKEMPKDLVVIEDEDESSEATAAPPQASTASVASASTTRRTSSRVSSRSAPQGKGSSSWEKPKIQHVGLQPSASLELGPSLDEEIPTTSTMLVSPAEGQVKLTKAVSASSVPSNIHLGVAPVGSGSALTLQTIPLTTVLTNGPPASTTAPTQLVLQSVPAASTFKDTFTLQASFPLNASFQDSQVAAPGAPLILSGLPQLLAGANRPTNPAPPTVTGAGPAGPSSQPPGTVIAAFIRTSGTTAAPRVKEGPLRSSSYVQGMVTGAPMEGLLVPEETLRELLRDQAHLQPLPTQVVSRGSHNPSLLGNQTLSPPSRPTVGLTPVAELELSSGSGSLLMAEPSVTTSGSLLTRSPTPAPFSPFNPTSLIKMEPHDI
ETV1, sequence (P50549 whole entry): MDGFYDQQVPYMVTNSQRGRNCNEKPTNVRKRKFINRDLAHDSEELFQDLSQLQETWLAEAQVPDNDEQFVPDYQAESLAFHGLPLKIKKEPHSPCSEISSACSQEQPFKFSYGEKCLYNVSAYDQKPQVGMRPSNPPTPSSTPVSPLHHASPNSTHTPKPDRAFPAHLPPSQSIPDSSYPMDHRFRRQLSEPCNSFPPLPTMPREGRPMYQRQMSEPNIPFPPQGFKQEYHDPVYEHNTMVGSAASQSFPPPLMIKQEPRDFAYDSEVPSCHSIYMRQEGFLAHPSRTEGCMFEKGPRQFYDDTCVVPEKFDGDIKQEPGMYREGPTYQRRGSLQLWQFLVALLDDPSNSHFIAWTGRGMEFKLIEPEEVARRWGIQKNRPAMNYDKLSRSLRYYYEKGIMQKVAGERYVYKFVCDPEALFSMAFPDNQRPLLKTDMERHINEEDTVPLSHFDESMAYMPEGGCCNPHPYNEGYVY
SPIB, sequence (Q01892 whole entry): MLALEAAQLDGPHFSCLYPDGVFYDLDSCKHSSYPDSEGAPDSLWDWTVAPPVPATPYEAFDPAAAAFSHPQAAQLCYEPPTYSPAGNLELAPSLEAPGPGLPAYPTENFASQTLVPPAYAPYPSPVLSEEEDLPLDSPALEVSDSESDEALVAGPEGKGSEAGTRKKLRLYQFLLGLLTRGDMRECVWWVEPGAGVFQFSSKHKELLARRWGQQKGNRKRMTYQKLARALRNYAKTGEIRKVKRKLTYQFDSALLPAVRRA

Sequence	binding signal [1]	binding signal [2]	binding signal [3]	binding signal [4]	binding signal [5]	binding signal [6]	binding signal [7]	binding signal [8]	binding signal [9]	binding signal [10]	binding signal [11]	binding signal [12]	binding signal [13]	binding signal [14]	binding signal [15]	binding signal [16]	binding signal [17]
ACTCAG	1.06 fold enrichment (6-mer frequency, TF over GST control)	1.07 fold enrichment (6-mer frequency, TF over GST control)	1.11 fold enrichment (6-mer frequency, TF over GST control)	1.08 fold enrichment (6-mer frequency, TF over GST control)	1.09 fold enrichment (6-mer frequency, TF over GST control)	1.02 fold enrichment (6-mer frequency, TF over GST control)	1.01 fold enrichment (6-mer frequency, TF over GST control)	1.05 fold enrichment (6-mer frequency, TF over GST control)	1.05 fold enrichment (6-mer frequency, TF over GST control)								
GAAGCC	1.08 fold enrichment (6-mer frequency, TF over GST control)		1 fold enrichment (6-mer frequency, TF over GST control)	1.04 fold enrichment (6-mer frequency, TF over GST control)	1.04 fold enrichment (6-mer frequency, TF over GST control)			1.12 fold enrichment (6-mer frequency, TF over GST control)	1.09 fold enrichment (6-mer frequency, TF over GST control)	1.06 fold enrichment (6-mer frequency, TF over GST control)	1 fold enrichment (6-mer frequency, TF over GST control)	1.05 fold enrichment (6-mer frequency, TF over GST control)	1.01 fold enrichment (6-mer frequency, TF over GST control)	1.04 fold enrichment (6-mer frequency, TF over GST control)	1 fold enrichment (6-mer frequency, TF over GST control)		
ACGCTC	1.01 fold enrichment (6-mer frequency, TF over GST control)	1.07 fold enrichment (6-mer frequency, TF over GST control)	1 fold enrichment (6-mer frequency, TF over GST control)	1.08 fold enrichment (6-mer frequency, TF over GST control)	1.02 fold enrichment (6-mer frequency, TF over GST control)						1.05 fold enrichment (6-mer frequency, TF over GST control)		1.01 fold enrichment (6-mer frequency, TF over GST control)				
GTTACC	1.04 fold enrichment (6-mer frequency, TF over GST control)	1.04 fold enrichment (6-mer frequency, TF over GST control)	1.03 fold enrichment (6-mer frequency, TF over GST control)	1.07 fold enrichment (6-mer frequency, TF over GST control)		1.06 fold enrichment (6-mer frequency, TF over GST control)	1.04 fold enrichment (6-mer frequency, TF over GST control)	1.02 fold enrichment (6-mer frequency, TF over GST control)	1.03 fold enrichment (6-mer frequency, TF over GST control)	1.16 fold enrichment (6-mer frequency, TF over GST control)	1.05 fold enrichment (6-mer frequency, TF over GST control)	1.08 fold enrichment (6-mer frequency, TF over GST control)		1.08 fold enrichment (6-mer frequency, TF over GST control)	1.03 fold enrichment (6-mer frequency, TF over GST control)	1.12 fold enrichment (6-mer frequency, TF over GST control)	1.14 fold enrichment (6-mer frequency, TF over GST control)
